Pf growth 96h: P. falciparum growth inhibition at 96 hours | 6.9% of 320,000 active | P. falciparum luciferase reporter growth, 96 h | Potency, µM (top dose mostly 28.7 µM), without a hit: top-dose activity change, negative = inhibition, actives largely listed as inhibitors; further: on the % scale 0 is the no-effect control and ±100 the full control effect
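Readout is luminescence from an integrated firefly luciferase in P. falciparum. Red cells, 2% hematocrit and 0.05% parasitemia final, were cultured with compound through two parasite generations (96 hours) at 37 C, 5% CO2.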
Vaccinia mCherry: inhibitors of vaccinia virus infection (mCherry reporter signal). Vaccinia virus mCherry reporter infection, fluorescence. Potency, µM (series often up to 36.5 µM), for inactives: at the top dose activity change, negative = inhibition, hits mostly inhibitors. 0.63% of 310,000 active; calls by dose curve; tested in A549 cells; further: on the % scale 0 is the no-effect control and ±100 the full control effect; nearly all actives have a fitted effect of over 35% in size
NS1 inh: inhibitors of influenza NS1 protein function | 0.4% of 270,000 active | Potency, µM (titrated, usually from 46.1 µM), without a hit: at the top dose activity, positive = more growth | AID 2326; calls by dose curve; further: actives are rising curves; nearly all actives have a fitted effect of over 50% in size
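Read-out: OD600 growth recovery of NS1-expressing budding yeast. Cells grown overnight at 30C in -URA glucose medium, washed, resuspended and diluted 1:100 in 2% galactose assay medium, pH 6.0. Same strain lacking NS1 served as positive control.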
Pf growth 48h: P. falciparum growth inhibition at 48 hours (one generation). Potency, µM (titrated, usually from 28.7 µM), without a hit: top-dose activity change, negative = inhibition, actives largely listed as inhibitors. 5.9% of 310,000 active. P. falciparum luciferase growth in erythrocytes, 48 h; further: on the % scale 0 is the no-effect control and ±100 the full control effect
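Erythrocytes infected with P. falciparum carrying an integrated firefly luciferase reporter (2% hematocrit, 0.1% parasitemia final) were exposed to compounds in RPMI 1640 with 0.5% Albumax at 37 C, 5% CO2. Growth inhibition was scored as reduced luminescence.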
Vaccinia Venus: vaccinia inhibition (Venus reporter); Vaccinia virus Venus reporter expression, fluorescence; Potency, µM (series often up to 36.5 µM), for the others: at the highest dose activity change, negative = inhibition, actives largely listed as inhibitors; 0.46% of 330,000 active; calls by dose curve; tested in A549 cells; further: on the % scale 0 is the no-effect control and ±100 the full control effect; nearly all actives have a fitted effect of over 30% in size
HCV inh: inhibitors of hepatitis C virus infection | Potency, µM (highest dose often 41.8 µM), for inactives: at the top dose activity change, negative = inhibition, hits mostly inhibitors | AID 651820 | Huh7.5.1 HCVcc-Cre infection, luciferase reporter, 44 h | 3.4% of 340,000 active; further: on the % scale 0 is the no-effect control and ±100 the full control effect
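Antiviral activity was scored by luciferase reporter output from cells infected with HCVcc-Cre (~0.5 moi) in presence of compound, 44 h infection period, cells seeded 1,000/well 4 h prior.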
* marks the source's active call; other numbers are inactive results; i = inactive; ? = inconclusive; . = no result given; [ ] = another dose, or the depositor's remark. Hits are enriched below; roughly 11% of the tested compounds scored in any of these assays. Unless noted, the call rests on the fitted dose curve; in most records, active means well fitted inhibition curve with a large enough effect; inconclusive means small, poorly fitted or top-dose-only effect, or another doubt; inactive means no such curve, though single readings can be large or run the other way. Potency means the concentration at half of the fitted maximal effect.

SMILES	Pf growth 96h	Vaccinia mCherry	NS1 inh	Pf growth 48h	Vaccinia Venus	HCV inh
CCc1sc(C(=O)NCc2ccco2)cc1Br	10µM*	.	-105%	1%	.	13%
O=C(NCCNCC(O)COc1ccc(O)cc1)N1CCOCC1 (stereo not given)	6.7µM*	i	0%	-15%	-19%	0.32µM*
COc1cc(CNCCCN2CCOCC2)c(Br)cc1OCC(=O)Nc1ccccc1C	?	i	9%	10µM*	-22%	1.6µM*
CSc1nc2sc3c(c2c(=O)n1-c1ccccc1)CCC(C(C)(C)C)C3 (stereo not given)	.	-1%	.	.	4%	.
C=CC[C@H](CC(=O)N(CCO)Cc1ccccc1)C(=O)N[C@H](COC(=O)[C@H](CC=C)CC(=O)OC(C)(C)C)Cc1c[nH]c2ccccc12	.	-21%	.	.	-28%	25µM*
Cn1c(SC2=CS(=O)(=O)c3ccccc32)nc2ccccc21	5%[5.75 µM]	.	-6%	5.2µM*	?	6.3µM*
CN(Cc1ccccc1)Cc1ccccc1	-6%	.	.	-12%	.	.
CC(C)C[C@H]1CN([C@@H](Cc2ccc(O)cc2)CN2CCC[C@H]2CN2C(=O)C(=O)NC[C@@H]2Cc2ccccc2)C(=O)C(=O)N1CC1CCCCC1	.	-8%	.	.	-10%	.
COC(=O)C1=CN(Cc2ccc(F)cc2)C=C(C(=O)OC)C1c1cc(OC)c(OC)c(OC)c1	-28%	.	-3%	1.3µM*	.	-7%
CC1CCN(CCC(=O)N2CCCc3c2c(=O)oc2ccc(O)cc32)CC1	-5%	.	-6%	?	.	-20%
NS(=O)(=O)c1ccc(-n2nc(C(=O)O)cc2-c2ccc(Cl)cc2)cc1	-23%	-14%	.	-16%	-13%	-7%
CC(C)C(=O)N1CCN(c2nc(-c3ccc(Cl)cc3)cs2)CC1	40%	.	-1%	6%	.	?
COCCN(Cc1cc2c(C)cc(C)cc2nc1Cl)C(=O)c1ccccc1F	1.9µM*	-6%	.	?	-17%	?
CSCCC(NS(=O)(=O)c1ccc2c(c1)OCCO2)C(=O)N(C)Cc1ccccc1F (stereo not given)	?	.	.	12µM*	.	-26%
S=c1nc2ccccc2c2nc(-c3ccccc3Br)[nH]n12	2.3µM*	-8%	?	2.9µM*	-17%	4%
COc1ccc(/C=C/CN2CCC(Oc3ccc(C(=O)N4CCCCC4)cc3)CC2)cc1	?	-15%	-4%	?	-27%	-7%
Cc1cccc(NC(=S)Nc2ccc(Oc3ccccc3)cc2)n1	9.3µM*	-15%	?	-4%	-28%	?
CCN(CC)CC#CCC(O)(c1ccccc1)c1ccc(Br)cc1 (stereo not given)	-4%	.	1%	?	.	10µM*
C/C(=N\NC(=O)COc1ccc(C)cc1[N+](=O)[O-])c1cccs1	108%	-16%	.	31%	-4%	-16%
N/C(CCS(=O)(=O)c1ccc(Cl)cc1)=N\OC(=O)c1ccccc1C(F)(F)F	9.3µM*	i[7.34 µM]	-2%	3.7µM*	-20%[7.34 µM]	?
Cc1ccc(C)c(N=Nc2ccc(O)c3ncccc23)c1	?	.	.	2.1µM*	.	6.3µM*
CCOC(=O)N1CCN(C(=O)C2CCCN(c3ncnc4c3nc3n4CCCCC3)C2)CC1 (stereo not given)	?	i	-7%	-25%	-8%	-3%
CCOc1ccc(CNC(=O)CCn2c(=O)oc3ccccc32)cc1OC	9.3µM*	.	4%	?	.	12%
CC1CCc2cc(F)cc3c(O)c(C(=O)NCc4ccco4)c(=O)n1c23 (stereo not given)	8%	-9%	13%	2%	-11%	-22%
CC(=O)Nc1cccc(-c2nc3ccccc3n2C(C(=O)NC(C)(C)C)C2CC2)c1 (stereo not given)	.	-1%	.	.	11%	.
SMILES	Pf growth 96h	Vaccinia mCherry	NS1 inh	Pf growth 48h	Vaccinia Venus	HCV inh
CCc1ccc2occ(CC(=O)Nc3c(C(=O)Nc4ccc(OC)cc4)oc4ccccc34)c2c1	.	-21%	.	.	-21%	.
Cc1ccc(CNC(=O)CN(C(=O)C2(C)CC(=O)N=C3C=CC=CN32)c2cc(C)ccc2C)cc1 (stereo not given)	-13%	-11%	6%	-3%	-10%	1%
COc1ccc(Nc2nc(N/N=C/c3ccc(N(C)C)cc3)nc(C)c2[N+](=O)[O-])cc1	8%	-13%	-3%	-24%	-17%	22%
CCOC(=O)c1c(NC(=O)c2cccnc2)sc(C(C)=O)c1C	?	-6%	-2%	26%	-11%	-17%
Fc1ccc(NC(=S)Nc2cccnc2)c(Cl)c1	?	9%	3%	3%	2%	8%
CCCCc1ccc(NC(=O)OC)cc1	111%	.	-52%	74%	-16%	6%
C#CCn1c(S(=O)(=O)Cc2ccc(F)cc2)nc(-c2ccccc2)c1-c1ccccc1	8.3µM*	.	26%	?	.	?
O=C(CSc1nc2ccccc2c(=O)n1CC1CCCO1)NCc1ccccc1 (stereo not given)	20%	i	-18%	?	-5%	-13%
O=C(CN1CCC(n2nnc3cc(F)ccc32)CC1)Nc1ccccc1N1CCOCC1	-17%	-24%	-40%	1.7µM*	-14%	-9%
CCN(CC)c1ccc(/C=C2\SC(=O)N(C(C)C)C2=O)o1	?	i	-93%	?	40%	10µM*
CCCn1c(CN(Cc2ccccc2)Cc2ccccc2)nc2c1c(=O)n(C)c(=O)n2C	9.3µM*	-28%	-53%	?	-12%	7.9µM*
CCN1CCN(C(=S)Nc2ccc3nc(N4CCN(CC)CC4)cc(C)c3c2)CC1	0%	-27%	21%	6.6µM*	-24%	13µM*
CCOc1ccc2c(c1)c(N=NC(N)=S)c(O)n2C	5.2µM*	.	-4%	9.3µM*	.	1%
O=C(C1CCCN1S(=O)(=O)c1ccc(Cl)cc1)N1CCCCC1 (stereo not given)	31%	-14%	7%	1%	-9%	.
O=C(c1ccc(Br)o1)N1N=C(c2ccc(Cl)cc2)CC1c1ccco1 (stereo not given)	9.3µM*	-12%	0%	?	-30%	?
CCOC(=O)C1=C(c2ccccc2)Nc2nc(C)nn2C1c1cccc(OC)c1OC (stereo not given)	9.3µM*	.	-36%	12µM*	.	20%
Cn1c(N)c(C(=O)COC(=O)Cc2ccccc2)c(=O)n(C)c1=O	.	i	.	.	1%	2%
CC(=O)NCC1CCCN(Cc2cn(-c3ccccc3)nc2-c2ccc3c(c2)OCO3)C1 (stereo not given)	13µM*	-3%	-4%	-30%	-7%	-10%
CCCSCCCNC(=O)C1CCN(C(=O)c2cc3sccc3n2C)CC1	.	-1%	.	.	-7%	.
CCN(CC)CCNCc1cc(Br)ccc1OCC(=O)NCc1ccccc1	12µM*	.	5%	?	.	-20%
Cc1ccc(-c2c(C(=O)N/N=C/c3sccc3C)nnn2-c2nonc2N)cc1	0.93µM*	.	3%	?	.	?
COc1cc(C2NC(=O)NC(c3ccccc3)=C2C(C)=O)c(Br)c(Br)c1O (stereo not given)	0.74µM*	.	28%	1.3µM*	.	10%

Screening results: PubChem BioAssay, National Center for Advancing Translational Sciences (NCATS)
